Sampled rows, rich in hits. Any-hit rate of the full collection: about 19%.
DT40 TDP1 no CPT – qHTS for Inhibitors of human tyrosyl-DNA phosphodiesterase 1 (TDP1): qHTS in cells in absence of CPT | DT40 Tdp1-/- hTDP1 cells, no CPT, ATP luminescence, 48 h | Potency, µM (series often up to 46.2 µM), inactives show at the highest dose activity change, negative = growth inhibition, usual class: inhibitors | hit rate 15% among 420,000; also: potency is read from the fitted curve at half-maximal effect; % is scaled to controls: 0 for no effect and ±100 for the full control effect; nearly all actives have a fitted effect of over 55% in size
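A cellular qHTS used chicken DT40 cells lacking endogenous Tdp1 but carrying stably transfected human TDP1. Compounds were applied without camptothecin, and cell growth kinetics were judged by ATP-dependent luminescence after ≥48 hr.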
TDP1 inh – inhibitors of human tyrosyl-DNA phosphodiesterase TDP1. Potency, µM (doses to about 130 µM), without a hit: at the top dose activity change, negative = inhibition, hits mostly inhibitors. recombinant TDP1, AlphaScreen DNA substrate cleavage. hit rate 0.28% among 350,000. Q9NUW8; also: potency is read from the fitted curve at half-maximal effect; % is scaled to controls: 0 for no effect and ±100 for the full control effect; nearly all actives have a fitted effect of over 40% in size
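Tdp1 1 nM final; 15 min RT w/ cpd; substrate 15 nM, 5 min; beads 10 ug/ml, 10 min; AlphaScreen read. Neg ctrl: no enzyme.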
DT40 TDP1 CPT – DT40-hTDP1 cell growth loss with CPT | chicken DT40 Tdp1-/-;hTDP1 cells + 20 nM CPT, ATP luminescence, 48 h | Potency, µM (titrated, usually from 46.2 µM), for the others: top-dose activity change, negative = growth inhibition, usual class: inhibitors | hit rate 12% among 420,000; also: potency is read from the fitted curve at half-maximal effect; % is scaled to controls: 0 for no effect and ±100 for the full control effect; nearly all actives have a fitted effect of over 55% in size
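Cell growth measured by CellTiter-Glo luminescence after a minimum 48 h, 37 C compound exposure with 20 nM CPT in Tdp1-knockout DT40 cells stably expressing hTDP1, seeded 400/well; qHTS titration format.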
HepG2 tox – HepG2 cytotoxicity, counter-screen for TGF-b inhibitors; HepG2 CAGA-GFP viability, ATP luminescence, 18 h; hit rate 0.76% among 410,000; AID 588856; Potency, µM (doses to about 46.1 µM), inactives show at the top dose activity change, negative = cytotoxicity, most hits filed as cytotoxic; also: potency is read from the fitted curve at half-maximal effect
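HepG2 CAGA-GFP cells (1000/well, DMEM with 1% FBS) received compound, then TGF-beta at 500 pg/mL final, and were incubated 18 hours at 37 degrees C. Viability was read by CellTiter-Glo luminescence. Media-only wells were set as complete cell-killing and DMSO as no toxicity.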
TGFb inhibitor – blocks TGF-b signaling | Potency, µM (highest dose often 46.1 µM), inactives show top-dose activity, negative = inhibition, hits mostly inhibitors | HepG2 CAGA-GFP TGF-b/SMAD3 reporter, GFP fluorescence, 18 h; TGF-beta stimulated, 500 pg/mL final | hit rate 1.2% among 410,000 | AID 588855; also: potency is read from the fitted curve at half-maximal effect; % is scaled to controls: 0 for no effect and ±100 for the full control effect; nearly all actives have a fitted effect of over 65% in size
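HEPG2 CAGA-GFP, 1000 cells/well; 2 h settle, 37 C; cpd via pin tool; TGF-b 500 pg/mL final; 18 h, 37 C; GFP imaging ex488/em500-530; %Activity normalised to -TGF-b and +DMSO controls; CRC fit, curve class.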
IL1B secr inh – blocks inflammasome-driven IL-1 beta release; AID 743279; hit rate 4.7% among 360,000; activity change, % at 57.5 µM; THP-1 LPS/ATP IL-1B secretion, AlphaLISA, 16 h; active compounds read low; in the data active = activity change below about -50%; inconclusive = mostly about -30% to -49%; also: % is scaled to controls: 0 for no effect and ±100 for the full control effect
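Secreted IL-1B measured by AlphaLISA bead assay after 16 h compound exposure of THP-1 cells; compounds (final up to 57.5 uM) added 1 h before LPS (250 ng/mL) and ATP (1.25 mM) stimulation; lower signal means less secretion.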
Active calls of the source: *; ? = inconclusive; . = no result given; [ ] = another dose, or the depositor's remark. Unless noted, calls follow the shape of the dose curve; as a rule, active = well fitted curve in the direction sought with a large enough effect; inconclusive = small, poorly fitted or top-dose-only effect, or another doubt; inactive = no such curve, though single readings can be large; an effect the other way counts as inactive or inconclusive.

SMILES | DT40 TDP1 no CPT | TDP1 inh | DT40 TDP1 CPT | HepG2 tox | TGFb inhibitor | IL1B secr inh
COc1ccc(C(=O)N2c3ccccc3C(C)(c3ccc(Cl)cc3)CC2(C)C)cc1 (configuration not stated) | 16.4µM* | 5.7%[12.3 µM] | ? | -2.8% | ? | .
CCCCN(C(=O)CSCC(=O)Nc1ccc(C)cc1)c1c(N)n(CC(C)C)c(=O)[nH]c1=O | 1.2% | 1.0% | 2.6% | 2.1% | -12.0% | 16.0
CC(=O)Nc1ccc(SCC(=O)NC(=O)c2ccc(S(=O)(=O)N(C)C)cc2)cc1 | -15.3% | 1.2% | 6.0% | -3.5% | -10.0% | -17.0
O=C(c1cccc(S(=O)(=O)N2CCN(c3ccccc3)CC2)c1)N1CCCCCCC1 | 13µM* | . | ? | 3.8% | ? | -14.0
COc1cccc(NC(=O)c2sc(-n3nc(C)c(Cc4ccccc4Cl)c3C)nc2C)c1 | ? | 3.6% | -17.0% | -1.7% | 17.6% | .
CCOC(=O)c1oc2cc(O)cc(O)c2c(=O)c1OCc1ccccc1 | 16.4µM* | . | 18.4µM* | -32.6% | ? | 34.2
CC(C)CCNC(=O)COc1ccc(N(C)S(=O)(=O)c2ccc(F)cc2)cc1 | ? | 0.0% | ? | -8.8% | -28.4% | -4.9
CCOc1ccc(/C=C/c2c([N+](=O)[O-])c(=O)n(C)c(=O)n2C)cc1 | ? | -2.5% | 13.2% | -1.1% | 4.8% | -93.3*
COc1ccc(-c2csc(N(CCCN(C)C)C(=O)c3ccc(F)cc3)n2)cc1 | ? | 4.1% | -34.9% | -4.9% | -1.4% | -20.8
COC(=O)c1ccc(Cn2c(SCc3cccc(C)c3)nc3ccncc32)cc1 | 16.4µM* | 5.9% | ? | -34.1% | ? | .
O=C(COCc1cc(-c2ccc(F)cc2)on1)Nc1cc(Cl)ccc1O | ? | 3.5% | ? | -47.1% | ? | .
NC(Cc1ccc(O)c(O)c1)C(=O)O (configuration not stated) | 2.91µM* | . | 3.66µM* | . | . | .
Cc1cc(C)cc(-n2c(C)cc(C(=O)C(=O)Nc3nnc(C)s3)c2C)c1 | -7.1% | 5.7% | -23.4% | -14.3% | 5.4% | .
C#CCNC(=O)C[C@@H]1C[C@@]2(C(=O)OC)CCCCC=C2N(CCc2ccc(OC)c(OC)c2)C1=O | ? | . | ? | . | . | 18.2
CCC(C(=O)NC1CCCCC1)n1c2ccccc2c2nc(=O)cc(C)n21 (configuration not stated) | -9.8% | -0.2% | -13.1% | -1.3% | 0.5% | 41.8
Cc1ccc(C(=O)Nc2c3c(nn2C(C)(C)C)CS(=O)(=O)C3)cc1[N+](=O)[O-] | 14.0% | 0.6% | -7.1% | -7.6% | -1.6% | -20.8
COc1ccccc1/C=C/C(=O)Oc1cccc2cccnc12 | 16.4µM* | 5.1% | ? | 10µM* | 7.94µM* | 0.0
Cc1ccc(C)c(N2CCN(C(=O)c3cc4c(=O)n(Cc5cccs5)ccc4nc3C)CC2)c1 | 20.6µM* | 7.1% | 23.1µM* | 16.2% | 10.4% | .
Cc1c(C(=O)N2CCOCC2)cc(C(C)(C)C)n1-c1ccccc1 | 20.6µM* | 8.9% | ? | -4.7% | 13.7% | -1.7
Cc1ccc(NC(=O)C2CCN(C(=O)c3ccco3)CC2)cc1 | 0.3% | -12.2% | -2.6% | 19.6% | 16.2% | 3.2
CCOc1ccc(NC(=O)CCNS(=O)(=O)c2ccc3c(c2)CCCC(=O)N3)cc1 | . | 4.2% | . | -8.5% | 5.3% | .
